# AmpC inh detg = AmpC beta-lactamase inhibition with detergent present; P00811; AmpC hydrolysis of nitrocefin, absorbance 480 nm, 0.01% Triton; Potency, µM (series often up to 114 µM), for the others: at the highest dose activity change, negative = inhibition, actives largely listed as inhibitors; 0.041% of 370,000 active; AID 485294;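 further: 0% = no-compound wells and -100% = no-enzyme wells; nearly all actives have a fitted effect of over 25% in size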
#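 20 mM phosphate pH 7.0 + 0.01% (detergent screen) or 0.0001% Triton X-100; 5.3 nM AmpC reagent; cpd preinc 15 min RT; nitrocefin (800 uM stock) to start; A480 q20 s × 4 min; Activity was normalised to no-enzyme and no-compound control wells.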
# Giardia FBPA inh-1 = blocks Giardia fructose-bisphosphate aldolase activity. 0.71% of 290,000 active. A8B2U2. AID 2451. purified Giardia FBPA. Potency, µM (series often up to 59.6 µM), for inactives: at the top dose activity, negative = inhibition, hits mostly inhibitors; further: on the % scale 0 is the no-effect control and ±100 the full control effect; nearly all actives have a fitted effect of over 55% in size
# Target sequence (A8B2U2 whole entry, looked up): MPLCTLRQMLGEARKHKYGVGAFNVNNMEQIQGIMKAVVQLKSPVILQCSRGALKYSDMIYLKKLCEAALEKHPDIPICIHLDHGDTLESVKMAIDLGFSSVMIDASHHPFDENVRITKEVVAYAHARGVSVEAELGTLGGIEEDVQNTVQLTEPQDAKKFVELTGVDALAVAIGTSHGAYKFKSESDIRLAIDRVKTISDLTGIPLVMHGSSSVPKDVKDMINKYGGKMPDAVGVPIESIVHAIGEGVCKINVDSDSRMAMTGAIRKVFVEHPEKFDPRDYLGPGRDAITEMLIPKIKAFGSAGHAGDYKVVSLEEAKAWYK
#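 Giardia FBPA (40 nM reagent) was preincubated 10 min at RT with compound (up to 57.5 uM final), then substrate plus GAPDH/TPI/NAD/arsenate coupling system with diaphorase/resazurin was added; resorufin fluorescence (525/598 nm) was read after 20 min.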
# AmpC inh no detg = blocks E. coli AmpC beta-lactamase in detergent-free assay | P00811 | AmpC nitrocefin hydrolysis, absorbance 480 nm, 0.0001% Triton | Potency, µM (titrated, usually from 57.1 µM), inactives show at the highest dose activity change, negative = inhibition, hits mostly inhibitors | 0.52% of 330,000 active | AID 485341;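 further: plate controls were no compound for no effect and no enzyme for full effect; nearly all actives have a fitted effect of over 20% in size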
#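 AmpC (5.3 nM in the dispensed reagent) in 20 mM phosphate pH 7.0 with 0.01% (detergent screen) or 0.0001% Triton X-100 was preincubated with compounds for 15 min at room temperature. Nitrocefin was then added from an 800 uM solution, and hydrolysis was followed at 480 nm.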
# SARS PLpro yeast = SARS-CoV PLP inhibition in yeast | Potency, µM (titrated, usually from 32.9 µM), without a hit: at the highest dose activity, positive = growth rescue, actives largely listed as activators | 0.19% of 330,000 active | S. cerevisiae expressing SARS-CoV PLpro, growth rescue | AID 485353; calls by dose curve; further: 0% is about no effect; nearly all actives have a fitted effect of over 55% in size
# Giardia growth = blocks growth of Giardia lamblia trophozoites; Giardia lamblia trophozoite growth inhibition; shares compounds with Giardia FBPA inh-1; Potency, µM (highest dose often 57.5 µM), for the others: at the top dose activity change, negative = inhibition, hits mostly inhibitors; 5% of 1,500 active;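 further: trophozoites exposed to compound for 48 h at 37 °C; on the % scale 0 is the no-effect control and ±100 the full control effect; nearly all actives have a fitted effect of over 70% in size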
# Mammal cell tox = mammalian cytotoxicity of Giardia aldolase inhibitor hits. shares compounds with Giardia FBPA inh-1. mammalian cell viability counter-screen, qHTS. Potency, µM (series often up to 57.5 µM), inactives show top-dose viability change, negative = toxicity, hits mostly inhibitors. 4% of 1,500 active. AID 2786;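 further: Chinese hamster ovary cells used as mammalian cytotoxicity surrogate; viability measured as cellular ATP by luminescence; compound exposure lasted 48 h before reading; on the % scale 0 is the no-effect control and ±100 the full control effect; nearly all actives have a fitted effect of over 60% in size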
# Giardia FBPA inh-2 = confirmation of Giardia fructose-bisphosphate aldolase inhibitors. shares compounds with Giardia FBPA inh-1. purified Giardia aldolase enzyme activity, qHTS. Potency, µM (top dose mostly 57.5 µM), for inactives: top-dose activity change, negative = inhibition, most hits filed as inhibitors. 5% of 1,500 active; further: on the % scale 0 is the no-effect control and ±100 the full control effect; nearly all actives have a fitted effect of over 45% in size
# Rabbit aldolase = selectivity test for Giardia aldolase inhibitors: rabbit aldolase; AID 2794; Rabbit muscle FBPA enzyme inhibition, selectivity counter-screen; Potency, µM (titrated, usually from 57.5 µM), without a hit: at the top dose activity, negative = inhibition, hits mostly inhibitors; shares compounds with Giardia FBPA inh-1; 4% of 1,500 active; further: on the % scale 0 is the no-effect control and ±100 the full control effect; nearly all actives have a fitted effect of over 60% in size
# Target sequence (P00883 whole entry, looked up): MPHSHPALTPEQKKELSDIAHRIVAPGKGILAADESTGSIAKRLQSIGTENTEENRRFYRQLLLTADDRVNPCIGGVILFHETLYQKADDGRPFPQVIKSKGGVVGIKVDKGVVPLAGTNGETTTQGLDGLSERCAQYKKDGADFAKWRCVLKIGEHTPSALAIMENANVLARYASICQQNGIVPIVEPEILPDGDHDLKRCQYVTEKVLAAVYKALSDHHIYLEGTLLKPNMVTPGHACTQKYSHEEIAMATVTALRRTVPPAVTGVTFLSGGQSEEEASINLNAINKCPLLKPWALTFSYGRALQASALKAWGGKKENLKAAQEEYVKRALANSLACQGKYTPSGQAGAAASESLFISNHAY
# GAPDH coupling = counter-screen for Giardia aldolase inhibitors: GAPDH coupling enzyme. shares compounds with Giardia FBPA inh-1. GAPDH coupling enzyme counterscreen, biochemical, qHTS. Potency, µM (doses to about 57.5 µM), for the others: top-dose activity change, negative = inhibition, actives largely listed as inhibitors. 6% of 1,500 active; further: on the % scale 0 is the no-effect control and ±100 the full control effect; nearly all actives have a fitted effect of over 55% in size
# Active calls of the source: *; ? = inconclusive; / = not tested or not shown; [ ] = remark or other dose. Hits are enriched below; roughly 1.1% of the tested compounds scored in any of these assays. Unless noted, the call rests on the fitted dose curve; in most records, active means well fitted curve in the direction sought with a large enough effect; inconclusive means small, poorly fitted or top-dose-only effect, or another doubt; inactive means no such curve, though single readings can be large; an effect the other way counts as inactive or inconclusive. Potency means the concentration at half of the fitted maximal effect.
SMILES,AmpC inh detg,Giardia FBPA inh-1,AmpC inh no detg,SARS PLpro yeast,Giardia growth,Mammal cell tox,Giardia FBPA inh-2,Rabbit aldolase,GAPDH coupling
CCOc1ccccc1NC(=O)C(CC)Sc1nc2ccncc2[nH]1 (configuration not stated),1.0%,14.1µM*,-28.8%,1.5%,-14.4%[10.4 µM],4.3%,-5.9%,0.4%,1.8%
CN(C)/C=N/c1nc(Sc2ccc(C(F)(F)F)cc2[N+](=O)[O-])n[nH]1,-1.9%,-5.6%,-5.2%,0.5%,/,/,/,/,/
COC(=O)[C@H](CCSC)NC(=O)c1ccc(NC[C@@H](N)CS)cc1-c1ccccc1,/,-14.5%,/,/,/,/,/,/,/
O=S(=O)(c1ccc(Cl)cc1)N1CCN(C2CCN(Cc3ccccc3)CC2)CC1,?,8.1%,41.1%,-3.5%,/,/,/,/,/
COc1cc(NC(=S)NC(C)(C)C)c(OC)cc1Cl,-10.9%,-4.7%,-17.7%,-1.6%,/,/,/,/,/
Cc1ccc(C)c(/C=N/Nc2nc3ccccc3c(=O)n2O)c1,-0.4%,15.8µM*,-20.1%,1.7%,?,-6.1%,-19.5%,-10.8%,-14.5%
O=[N+]([O-])c1ccccc1/C=C/CN1CCSCC1,?,15.8µM*,-14.7%,3.3%,?,19.1%,-0.6%,13.5%,-4.5%
Cc1ccc2nc(CN3CCN(C(=O)Nc4ccc(C)c(F)c4)CC3)oc2c1,12.4%,/,/,/,/,/,/,/,/
O=[N+]([O-])c1cccc(/C=N/NC2=NS(=O)(=O)c3ccccc32)c1,-10.1%,-2.0%,-13.1%,-0.5%,/,/,/,/,/
COc1cc(/C=N/NC(=O)Nc2ccccc2)ccc1OC(C)=O,?,-0.8%,-19.8%,24.8%,/,/,/,/,/
CCOC(=O)c1sc2nc(CSc3ccccc3)nc(N3CCC(C(N)=O)CC3)c2c1C,0.9%,-15.5%,121.5%,-4.9%,/,/,/,/,/
COc1cc(OC)cc(C(=O)Nc2cccc3ccccc23)c1,9.8%,-1.5%,-16.4%,3.4%,/,/,/,/,/
COc1cc(OC)c(NC2=CC(=O)C(=O)c3ccccc32)cc1Cl,1.3%,?,-18.1%,-0.7%,22.5µM*,20.6µM*,11.6µM*,13µM*,14.6µM*
CC(C)OC(=O)CC1C(=O)NCCN1C(=S)NC(=O)c1ccccc1 (configuration not stated),0.1%,11.2µM*,1.0%,-0.6%,-12.7%,11.3%,6.6%,5.5%,8.3%
CC(C)OC(=O)CC1C(=O)NCCN1C(=S)NC(=O)c1ccc(F)cc1 (configuration not stated),5.1%,15.8µM*,-9.8%,0.7%,-18.7%,-5.1%,6.8%,5.4%,8.4%
COc1cc(Cl)c(C)cc1NC(=S)NN,-5.4%,19.9µM*,-32.2%,1.0%,?,1.4%,2.8%,3.1%,7.5%
Cc1cc(NS(=O)(=O)c2ccc(NC(=O)c3cnc4sccn4c3=O)cc2)nc(C)n1,1.8%,3.0%,-32.1%,0.1%,/,/,/,/,/
NS(=O)(=O)c1ccc(NC(=S)NCc2ccc(Cl)cc2)cc1,-5.4%,15.8µM*,-39.8%,-7.1%,-8.3%[10.4 µM],-9.1%,-6.1%,2.3%,8.8%
CC(=O)Oc1ccc(/C=N/NC2=NS(=O)(=O)c3ccccc32)cc1,?,7.94µM*,-23.2%,2.5%,-26.5%,0.7%,10.0%,1.1%,11.6%
CN1C(=O)c2ccccc2Sc2ccc(NC(=O)N3CCN(c4ccc(F)cc4)CC3)cc21,26.2%,/,/,/,/,/,/,/,/
CCN(c1ccccc1C)S(=O)(=O)c1nnc(NC(=O)c2ccccc2C)s1,-1.1%,/,/,/,/,/,/,/,/
COc1ccc(-c2cn3cccnc3n2)cc1NC(=O)c1c(F)cccc1F,0.6%,/,/,/,/,/,/,/,/
COc1ccc(CCNC(=O)CNCC2CCCO2)cc1OC (configuration not stated),-8.0%,15.8µM*,-0.4%,0.8%,-24.7%,13.8%,2.6%,5.2%,7.9%
CCC(=O)NC(c1ccco1)c1cc(Br)c2cccnc2c1O (configuration not stated),?,/,-0.7%,2.2%,/,/,/,/,/
CCOC(=O)N1CCC(Nc2c(NCCCN(CC)CC)c(=O)c2=O)CC1,-10.4%,0.7%,-18.1%,-2.9%,/,/,/,/,/
SMILES,AmpC inh detg,Giardia FBPA inh-1,AmpC inh no detg,SARS PLpro yeast,Giardia growth,Mammal cell tox,Giardia FBPA inh-2,Rabbit aldolase,GAPDH coupling
C/C(=N\Nc1nc2ccccc2c(=O)n1O)c1ccco1,-1.4%,-11.3%,-13.7%,7.6%,/,/,/,/,/
O=C(O)c1cccc(NC(=O)c2cn(-c3ccccc3)nc2-c2ccc([N+](=O)[O-])cc2)c1,-0.5%,6.5%,-29.1%,2.0%,/,/,/,/,/
COc1ccc(OC)c(/C=N/NC2=NS(=O)(=O)c3ccccc32)c1,-2.2%,15.8µM*,-27.0%,-0.7%,-16.7%[10.4 µM],-4.3%,1.4%,7.7%,10.5%
CC(C)C[C@H](NC(=O)OC(C)(C)C)c1nnc(SCc2ccccc2)o1,-1.1%,-3.3%,25.2%,-17.6%,/,/,/,/,/
COc1ccc(NC(=O)CSc2nc(O)cc(=O)n2-c2ccccc2)cc1,8.6%,/,-21.3%,1.1%,/,/,/,/,/
Cc1ccc(CNC(=O)CSc2nc3ccccc3[nH]2)cc1,0.1%,12.6µM*,-19.3%,3.1%,38.7%,3.5%,4.5%,8.3%,-9.1%
C=CCNC(=S)/C(=C(\[O-])c1ccc(Cl)cc1)[n+]1ccccc1,-4.8%,12.6µM*,5.4%,-0.3%,-21.1%,4.3%,-1.6%,6.9%,-1.8%
CCCC(=O)NC(c1ccco1)c1cc([N+](=O)[O-])c2cccnc2c1O (configuration not stated),-7.5%,7.06µM*,-17.8%,?,?,-7.3%,-28.0%,-25.4%,?
COc1cc(CN2CCN(S(=O)(=O)c3ccccc3)CC2)cc(OC)c1OC,?,25.1µM*,12.8%,-11.8%,23.9%,-9.4%,-3.4%,-0.5%,8.9%
NC(N)=NS(=O)(=O)c1ccc(NC(=S)NC(=O)c2ccncc2)cc1,-1.2%,11.2µM*,-11.3%,-2.5%,4.2%[10.4 µM],9.7%,6.2%,4.7%,10.8%
Cc1cc(C)nc(N/N=C/C2=C(O)CC(c3ccc(F)cc3)CC2=O)n1 (configuration not stated),5.4%,-20.8%,-6.6%,2.8%,3.8%[38.3 µM],?,9.0%,7.4%,0.9%
COc1ccc(/C=N/NC2=NS(=O)(=O)c3ccccc32)cc1,2.7%,4.47µM*,-14.6%,2.1%,-6.8%[10.4 µM],4.8%,8.9%,15.8%,6.1%
CC(C)(C)NC(=S)/N=C(\N)N[N+](=O)[O-],-13.1%,15.8µM*,-20.7%,0.8%,29.7%,13.8%,14.4%,13.6%,14.1%

# From PubChem
